The list is not random: actives were taken first. Their share in the collection is about 3.9%.
TGFb inhibitor – qHTS for Inhibitors of TGF-b. HepG2 CAGA-GFP TGF-b/SMAD3 reporter, GFP fluorescence, 18 h; TGF-beta stimulated, 500 pg/mL final. Potency, µM (titrated, usually from 46.1 µM), without a hit: at the top dose activity, negative = inhibition, actives largely listed as inhibitors. 410,000 tested, 1.2% active. AID 588855, 2011; further: on the % scale 0 is the no-effect control and ±100 the full control effect; nearly all actives have a fitted effect of over 65% in size
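Inhibition of TGF-beta-driven CAGA-GFP reporter expression in HEPG2 cells is measured by cellular GFP fluorescence after 18 h stimulation with 500 pg/mL recombinant TGF-beta in 1% FBS medium at 37 degrees C.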
HepG2 tox – qHTS for Inhibitors of TGF-b: Cytotox Counterscreen. HepG2 CAGA-GFP viability, ATP luminescence, 18 h. Potency, µM (top dose mostly 46.1 µM), for the others: at the highest dose activity change, negative = cytotoxicity, actives largely listed as cytotoxic. 410,000 tested, 0.76% active. AID 588856, 2011
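CellTiter-Glo luminescence gave cytotoxicity after 18 hours at 37 degrees C. The cells were HepG2 CAGA-GFP in 1% FBS DMEM, stimulated with 500 pg/mL TGF-beta after compound addition. %Activity was normalised to no-cell wells (complete cell-killing) and DMSO (no toxicity), and curves were fitted and classified.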
HT1080 IDH1KD tx – qHTS for induction of synthetic lethality in tumor cells producing 2HG: qHTS for the HT-1080-IDH1KD cell line | HT-1080 IDH1 knockdown viability, ATP luminescence, 48 h | Potency, µM (series often up to 46.1 µM), for the others: at the highest dose activity, negative = toxicity, actives largely listed as cytotoxic | 360,000 tested, 2% active;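 further: 0% = DMSO wells and -100% = cell-free medium wells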
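IDH1KD HT-1080 cells, 750/well, RPMI + 5% FBS; compound pinned after 2 h settling; 48 h, 37 °C; CellTiter-Glo luminescence; % activity normalised to DMSO and no-cell wells; curves fitted, classed by r2 and efficacy.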
HT1080-NT tox – qHTS for induction of synthetic lethality in tumor cells producing 2HG: qHTS for the HT-1080-NT fibrosarcoma cell line. HT-1080-NT fibrosarcoma viability, CellTiter-Glo ATP luminescence, 48 h. Potency, µM (top dose mostly 46.1 µM), without a hit: at the highest dose activity, negative = less viability, hits mostly cytotoxic. 360,000 tested, 1.6% active. AID 686970, 2013;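 further: NT is the 2HG producing partner of a matched IDH1 knockdown line; 0% = DMSO-treated cells and -100% = media-only wells without cells; nearly all actives have a fitted effect of over 55% in size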
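Viability by CellTiter-Glo luminescence after 48 h compound exposure at 37C of HT-1080-NT cells (750/well, RPMI, 5% FBS). % activity scaled between DMSO wells and medium-only wells, then curve-fitted and categorized by curve class.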
ATXN viability – Viability Counterscreen for Primary qHTS for Inhibitors of ATXN expression; AID 651635, 2014; S2 cells (HEK-293 line with an ATXN2-luciferase reporter) viability, CellTiter-Fluor protease fluorescence, 24 h; Potency, µM (highest dose often 56.7 µM), actives largely listed as cytotoxic; 400,000 tested, 0.49% active; further: nearly all actives have a fitted effect of over 40% in size
ATXN2 expr inh – Primary qHTS for Inhibitors of ATXN expression. HEK-293 ATXN2-luciferase reporter, luminescence, 24 h. AID 1745845, 2022. 360,000 tested, 0.72% active. Potency, µM (doses to about 57 µM), inactives show at the highest dose activity change, negative = inhibition, most hits filed as inhibitors; further: on the % scale 0 is the no-effect control and ±100 the full control effect; nearly all actives have a fitted effect of over 55% in size
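ATXN2-luciferase reporter cells (luciferase flanked by upstream and downstream ATXN2 gene portions) were treated 24 h at 37 °C with compounds at up to 57 uM. SteadyGlo luminescence gave expression; GF-AFC fluorescence gave viability.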
Numbers without * were called inactive; i = inactive; ? = inconclusive; · = no result shown. The call rests on the fitted dose curve; in most records, active means well fitted curve in the direction sought with a large enough effect; inconclusive means small, poorly fitted or top-dose-only effect, or another doubt; inactive means no such curve, though single readings can be large; an effect the other way counts as inactive or inconclusive. Potency means the concentration at half of the fitted maximal effect.

SMILES	TGFb inhibitor	HepG2 tox	HT1080 IDH1KD tx	HT1080-NT tox	ATXN viability	ATXN2 expr inh
CCOC(=O)N1CCN(Cc2ccc3c(c2)CN(C(=O)c2ccc(C#CC(C)(C)O)o2)CCO3)CC1	·	·	·	·	i	·
CCC(=O)N1c2ccc(S(=O)(=O)N3CCN(c4ccc([N+](=O)[O-])cc4)CC3)cc2CC1C (stereo not given)	?	-36.0%	6.51µM*	?	i	·
COc1ccc(Br)cc1C(=O)NC(=S)Nc1ccc(CN2CCOCC2)cc1	-7.6%	-17.1%	?	?	i	25.1µM*
CCc1nc2ccc(C(=O)N3CCN(c4ccccc4)CC3)cc2nc1CC	?	3.6%	0.1%	11.4%	i	-11.3%
CC(C)C[C@H]1CN=C(Nc2ccccc2)N1CCCC1CCCCC1	-25.7%	-21.5%	-23.4%	-19.0%	·	25.1µM*
COc1cccc(C(=O)NCC2Cc3cccc(-c4nc(C)cnc4C)c3O2)c1OC (stereo not given)	·	·	·	·	i	·
O=C(c1cccs1)N1CCCc2cc(NS(=O)(=O)c3ccc(F)cc3F)ccc21	?	-40.3%	·	·	?	-16.6%
FC(F)(F)c1cc(CCN2CCNC[C@@H]2c2ccccc2)cc(C(F)(F)F)c1	?	-86.3%	-11.7%	0.0%	35.5µM*	?
CC(C)(C)c1cc(CCC(=O)NCCc2ccccn2)cc(C(C)(C)C)c1O	-1.7%	-8.4%	-10.5%	-1.2%	i	-0.6%
O=C(c1ccc(CS(=O)c2ccccc2Cl)o1)N1CCN(c2ccccc2)CC1 (stereo not given)	?	-6.8%	0.517µM*	?	i	?
O=C(CCNS(=O)(=O)c1ccc(Br)cc1)NCc1ccc(Cl)cc1	-10.9%	11.2µM*	-7.2%	-13.3%	i	-10.3%
COc1ccc(-c2[nH]ncc2/C=C(/C#N)C(=O)NC2CCCCCC2)cc1	0.0%	-100.7%	?	18.4µM*	?	?
S=C1NC[C@H](CC2CCCCC2)N1CC1CCCCC1	?	-22.2%	?	?	17.8µM*	31.6µM*
CC(C)(C)OC(=O)N[C@@H](Cc1ccccc1)c1nnc(S(=O)(=O)Cc2cccc(F)c2)o1	11.2µM*	-102.2%	23.1µM*	?	·	?
C#CCOCCOCCOCCNc1nc(N2CCN(C(=O)CCCCCCCCCCNC(=O)[C@H](CCCCN)n3cc(C)nn3)CC2)nc(N2CCN(C(=O)CCCCCCCCCCNC(=O)[C@H](CCCN=C(N)N)n3cc(C[C@@H](C)CC)nn3)CC2)n1	?	-101.4%	?	?	?	?
COc1ccc(CSCC(=O)N/N=C/c2ccccc2O)cc1	-21.7%	-18.7%	?	?	i	25.1µM*
Cc1c(C(=O)OCc2ccccc2)[nH]c2c1C(=O)CC(c1ccco1)C2 (stereo not given)	2.51µM*	-44.0%	1.3µM*	?	?	-13.0%
C(=Cc1c[nH]c2ccccc12)c1ccc2ccccc2n1	43.0%	2.6%	23.1µM*	16.4µM*	·	-71.0%
Cc1ccc(OCc2nc(C#N)c(NCCc3ccccc3)o2)cc1	22.4µM*	-28.2%	·	·	·	·
Cc1ccc(NC2=CC(=O)C(=O)c3ccccc32)cc1	2.82µM*	5.01µM*	6.31µM*	10µM*	?	-28.0%
CCOc1ccc(NC(=O)N2CCN(S(=O)(=O)c3ccc4c(ccn4C)c3)CC2)cc1	0.8%	-13.7%	·	·	i	-6.1%
CC(=O)Oc1ccc(C2=NN(c3ccccc3)C(c3ccccc3)C2)cc1 (stereo not given)	?	-120.4%	?	16.4µM*	i	·
COC(=O)c1sc(-c2ccc(C(C)(C)C)cc2)cc1NC(=O)COCC(=O)O	0.0%	-9.8%	20.6µM*	16.4µM*	?	-5.3%
N#CC1=C2SCC(O)(c3ccccc3)N2C(=O)CC1c1cccs1 (stereo not given)	0.8%	-25.2%	0.355µM*	0.631µM*	i	34.3%
CCOC(=O)C1=C(C)NC(SC)=C(C#N)C1CC(C)C (stereo not given)	?	16.0%	2.59µM*	1.84µM*	?	-31.5%
SMILES	TGFb inhibitor	HepG2 tox	HT1080 IDH1KD tx	HT1080-NT tox	ATXN viability	ATXN2 expr inh
COc1ccc(C(O)Cn2ccsc2=NC(C)=O)cc1 (stereo not given)	8.9%	5.2%	11.6µM*	?	i	-4.9%
C=CC(=O)N1C/C(=C/c2ccc(F)cc2)C(=O)/C(=C\c2ccc(F)cc2)C1	?	20µM*	2.91µM*	?	7.08µM*	5.62µM*
Cc1onc(-c2ccccc2Cl)c1C(=O)Nc1nc2ccc(S(C)(=O)=O)cc2s1	?	-47.7%	?	14.6µM*	i	5.7%
COc1ccc(C=CC(=O)c2ccc(OC)c(OC)c2)cc1O	?	-26.0%	20.6µM*	-11.4%	?	·
COc1ccc(CNC(=O)CCC2N=C3c4ccccc4N=C(SCc4cccc(F)c4)N3C2=O)cc1 (stereo not given)	?	-32.5%	·	·	?	15.8%
Cc1cc(C)c(NC(=O)c2cc(S(=O)(=O)N3CCCC3)cn2C)c(C)c1	-22.2%	11.5%	·	·	·	·
COc1ccccc1OCCn1c(COc2cc(C)ccc2C)nc2ccccc21	·	-6.5%	·	·	·	·
COc1cccc(/C=N/NC(=O)CSc2nnc(C)n2-c2ccccc2)c1O	-7.9%	-28.0%	13µM*	?	?	?
COc1cccc(/C=N/NC(=O)c2ccc(-c3ccccc3)cc2)c1O	?	-33.0%	?	?	?	3.16µM*
C=CCNC(=S)Nc1sc2c(c1C(N)=O)CCCC2	-23.2%	11.2µM*	-10.6%	-9.1%	i	-3.0%
CCN1CCN(CCNC(=O)c2ccc(/C=C3/Sc4ccccc4N(Cc4ccccc4C)C3=O)cc2)CC1	17.8µM*	-94.0%	20.6µM*	14.6µM*	?	?
CC(=O)c1ccc(NC(=O)CSc2ccc3nnc(CCNS(=O)(=O)c4ccc(C)cc4)n3n2)cc1	44.0%	1.8%	·	·	·	·
Cc1cc(C(=O)N/N=C/c2ccc(OC(=O)c3ccccc3Br)cc2)n[nH]1	1.7%	29.0%	-13.4%	-17.5%	?	-22.0%
COc1cccc(/C=N/NC(=O)c2ccc(=O)[nH]n2)c1O	-0.6%	6.8%	23.1µM*	?	i	·
CCCCCCCCCCCCCCCC[n+]1cccc2ccccc21	6.31µM*	11.2µM*	8.2µM*	6.51µM*	17.8µM*	?
